Screening results from PubChem BioAssay.
MITF inhib = blocks MITF activity; TRPM1 promoter luciferase, luminescence, 24 h; inhibition, % (test concentration not listed); 0.28% of 37,000 active; AID 2240; in the data active means inhibition above about 85%;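 further: human melanocyte line stably carrying TRPM1 promoter luciferase reporter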
YB-1 expr inh = YB-1 expression inhibition | U2OS, qRT-PCR YB-1 vs CDIP delta delta Cp, 16 h; stronger effect = higher value; zero = DMSO, each unit about twofold | delta delta Cp (YB-1 minus CDIP) (no concentration beside the values) | 0.37% of 30,000 active;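 active means delta delta Cp rounded down to an integer at or above 3, about 3 SD of DMSO wells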;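 further: higher means less YB-1 transcript or more CDIP transcript relative to DMSO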
BJeLR viability = compounds reducing viability of BJeLR cells | 0.64% of 30,000 active | viability loss activity score, % (concentration not given with the values) | BJeLR fibroblasts viability, CellTiterGlo ATP luminescence, 48 h; HRASV12, hTERT and SV40 LT/ST transformed; in the data active means viability loss activity score above about 50%;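 further: higher score means fewer live cells and less ATP luminescence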
U2OS ROS induce = raises reactive oxygen species in U2OS cancer cells | 2% of 46,000 active | U2OS ROS induction, H2DCF-DA fluorescence | ROS induction (% of piperlongumine), % at 10 µM; in the data active means ROS induction above about 79%, passing the limit was not always enough;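 further: 0% = DMSO vehicle median and 100% = reference compound median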
* marks the source's active call; other numbers are inactive results; · = no result given. The list is not random: actives were taken first. Their share in the collection is about 2.5%.

SMILES | MITF inhib | YB-1 expr inh | BJeLR viability | U2OS ROS induce
COc1ccc(S(=O)(=O)N(C)C[C@@H]2OCCCC[C@@H](C)Oc3ccc(NS(=O)(=O)c4cccs4)cc3C(=O)N([C@H](C)CO)C[C@@H]2C)cc1 | 15 | 0.63 | · | 115*
Cn1c2ccccc2c2nnc(SCC(=O)c3ccc(Cl)cc3)nc21 | 33 | · | · | 117*
CN(CCC#N)C(=O)c1nn(C)c2c1COc1ccccc1-2 | · | · | -7 | -11
O=C1CC(N2C(=O)C3CC=CCC3C2=O)C2COC1O2 (stereo not drawn) | · | · | 2 | 91*
O=C(NC1CCCC1)C1COc2ccccc2O1 (stereo not drawn) | · | · | -1 | ·
Cc1cc(C(=O)Nc2cccc3c2O[C@H](CN(C)Cc2ccc(-c4ccccc4)cc2)[C@@H](C)CN([C@H](C)CO)C3=O)n(C)n1 | 50 | -0.18 | -4 | 196*
Cc1[nH][nH]c(=O)c1C(c1ccncc1)C(C#N)C#N (stereo not drawn) | · | · | 2 | 6
Cc1cccc(-c2nnc(SCC(=O)Nc3ccccc3F)o2)c1 | 88* | · | · | -3
C[C@H]1CN([C@@H](C)CO)C(=O)Cc2cc(NC(=O)Cc3cn(C)c4ccccc34)ccc2O[C@H]1CN(C)C(=O)Nc1ccc(C(F)(F)F)cc1 | 30 | -0.42 | · | 100*
CC(C)NC(=O)N(C)C[C@H]1Oc2c(NC(=O)Nc3ccc(F)cc3)cccc2C(=O)N([C@@H](C)CO)C[C@H]1C | 4 | 4.3* | -9 | -14
Cc1ccc(-c2cc(C(F)F)n3ncc(C(=O)NCCCN4CCOCC4)c3n2)cc1 | 11 | · | · | 137*
Cc1ccc(-c2cc(C(F)(F)F)n3nc(C(=O)NCc4ccco4)cc3n2)cc1 | 6 | · | · | 39
CSc1cccc(NC(=S)NCc2cccn2C)c1 | · | · | -4 | -5
Cc1cc(-c2ccc(/C=C3/C(=O)NC(=O)N(C4CCCCC4)C3=O)o2)ccc1Br | · | · | -1 | ·
C[C@@H]1CCCCO[C@@H](CN(C)C)[C@@H](C)CN([C@H](C)CO)C(=O)c2cc(NS(=O)(=O)c3ccc(F)cc3)ccc2O1 | -13 | 0.19 | · | -5
O=C(Nc1ccccc1)c1cc([N+](=O)[O-])ccc1Cl | -7 | 0.17 | -3 | 1
COc1ccc(Cn2nnc3c(=O)[nH]c(C4CCCN(S(=O)(=O)c5ccccc5)C4)nc32)cc1 (stereo not drawn) | · | · | -10 | 139*
CC(=O)N1Cc2ccccc2C[C@]2(N=C(c3ccc(OCCCO)cc3)O[C@@H]2c2ccccc2)C1=O | · | 0.17 | · | 34
C[C@@H]1CN([C@H](C)CO)C(=O)c2cccc(NC(=O)c3ccc(-c4nccs4)cc3)c2O[C@H]1CN(C)Cc1ccc(C(=O)Nc2ccccc2N)cc1 | 23 | -0.66 | · | 95*
CC1CC(=O)c2c(ccc3c2C(=O)c2c(O[C@@H]4O[C@@H](C)[C@H](O)[C@@H](O)[C@H]4O)cccc2C3=O)C1 (stereo partly drawn) | 10 | -0.46 | 5 | -2
O=C(NCc1ccsc1)c1ccc2c(c1)OCCCO2 | · | · | 1 | ·
C[C@@H]1CN([C@@H](C)CO)C(=O)c2cc(NC(=O)Cc3ccccc3)ccc2O[C@H]1CN(C)Cc1ccccc1 | -6 | -0.12 | 2 | -5
CCN1CCCC1CNC(=O)c1cc2c(=O)oc3ccc(C)cc3c2s1 (stereo not drawn) | · | · | 2 | ·
CCC1CN2CCc3cc(OC)c(OC)cc3[C@@H]2C[C@@H]1C[C@H]1NCCc2cc(OC)c(OC)cc21 (stereo partly drawn) | · | · | 86* | -5
NC(=O)C1CCN(C(=O)c2cccc(Cl)c2)CC1 | · | · | -7 | -2
SMILES | MITF inhib | YB-1 expr inh | BJeLR viability | U2OS ROS induce
COc1ccc(S(=O)(=O)Nc2ccc3c(c2)CC(=O)N([C@H](C)CO)C[C@@H](C)[C@H](CN(C)CC2CC2)O3)cc1 | -6 | 3.2* | · | 12
CCN(CC)c1c(C#N)c(SCC(=O)c2cccs2)cc2c1CCCC2 | 8 | 0.65 | 13 | 92*
O=C(NCc1cc(F)cc2c1OCOC2)c1ccc2nonc2c1 | · | · | 5 | -10
Nc1ncnc(Sc2nc3ccccc3s2)c1[N+](=O)[O-] | 28 | · | · | 100*
N#Cc1ccccc1NC(=O)CCCC(=O)Nc1ccccc1C#N | · | · | -4 | ·
CSc1nc(N)nc(SCC(=O)Nc2ccccc2)c1C#N | · | · | 5 | 9
CCn1c(=O)cc(OCC(=O)N2CCCCC2C)c2ccccc21 (stereo not drawn) | · | · | -3 | ·
CC(C)NC(=O)Nc1ccc2c(c1)CC(=O)N([C@@H](C)CO)C[C@H](C)[C@@H](CN(C)C(=O)Nc1ccc(F)cc1)O2 | -5 | -0.66 | · | -15
N#CCSc1nc2ccccc2c(=O)n1CCCn1c(SCC#N)nc2ccccc2c1=O | · | · | 0 | ·
COc1ccc(S(=O)(=O)N(C)C[C@@H]2Oc3ccc(NS(=O)(=O)c4ccc(F)cc4)cc3C(=O)N([C@@H](C)CO)C[C@@H]2C)cc1 | 7 | 19* | -4 | 10
O=C(O)/C=C/c1ccc(N2C(=O)CC(Cc3ccccc3)C2=O)cc1 (stereo not drawn) | · | · | 2 | -1
Cc1ccc(S(=O)(=O)Nc2ccc3c(c2)CC(=O)N([C@@H](C)CO)C[C@@H](C)[C@@H](CN(C)S(=O)(=O)c2ccc(Cl)cc2)O3)cc1 | 7 | -0.062 | · | 15
C[C@H](CO)N1C[C@H](C)[C@H](CN(C)Cc2cccc(C(F)(F)F)c2)Oc2ncc(-c3cccc(C(F)(F)F)c3)cc2C1=O | · | 0.61 | · | 160*
C=CCNC(=O)[C@H]1[C@@H]2C(=O)O[C@@H](c3ccccc3)[C@@H](c3ccccc3)N2[C@@H](c2ccc(OCCO)cc2)[C@]12C(=O)N(C(=O)OCCOC)c1ccc(C#CC3=CCCCC3)cc12 | · | 0.0068 | · | 122*
CC(=O)O[C@H]1C(=O)[C@@]2(C)C([C@H](OC(=O)c3ccccc3)[C@]3(O)C[C@H](OC(=O)[C@H](O)[C@@H](NC(=O)c4ccccc4)c4ccccc4)C(C)=C1C3(C)C)[C@]1(OC(C)=O)CO[C@@H]1C[C@@H]2O (stereo partly drawn) | 19 | -0.017 | 50* | -4
Nc1cc(=O)nc(SCC(=O)Nc2ccc(Cl)cn2)n1-c1ccccc1 | · | · | 2 | -17
C[C@@H]1CN([C@H](C)CO)C(=O)c2cc(N(C)C)ccc2O[C@H]1CN(C)Cc1ccc(C(=O)Nc2ccccc2N)cc1 | · | 0.27 | · | 3
CCN1C(=O)C(CC(=O)Nc2ccc(Br)cc2)N(CCNC(C)=O)C1=S (stereo not drawn) | · | · | -5 | ·
O=C(CSc1nnc(-c2ccncc2)n1-c1ccccc1)Nc1ccc(C(F)(F)F)cc1 | -3 | · | · | 4
Cc1ccc(NC(=O)CCc2c(C)nc3c4c(C)cc(C)nc4nn3c2C)cc1 | · | · | 7 | 21
C=C1C2=C(O[C@H](/C(C)=C/C(C)CC(C)CC)[C@@H](O)[C@@H]2O)C(=O)N1OC (stereo partly drawn) | -2 | -0.38 | 0 | 149*
O=C(COc1ccc2c(c1)C(=O)CC1(CCCCC1)O2)NCc1cccnc1 | · | · | -8 | ·
CC1=N/C(=C\c2sccc2C)C(=O)O1 | 18 | -0.21 | 6 | 94*
C[C@H](CO)N1C[C@H](C)[C@H](CN(C)CC2CC2)OCc2cnnn2CCCC1=O | · | 0.012 | · | 137*
C[C@H]1CN([C@@H](C)CO)C(=O)c2cc(NC(=O)Cc3cn(C)c4ccccc34)ccc2O[C@H]1CN(C)Cc1ccc(Oc2ccccc2)cc1 | 21 | -0.12 | 4 | -1
COc1ccc(Cn2c(=O)[nH]c3cc(C(=O)NCc4ccccc4)ccc3c2=O)cc1 | · | · | 5 | ·
CCOc1ccc(-c2nc3ccc(-c4nc5ccc(N6CCN(C)CC6)cc5[nH]4)cc3[nH]2)cc1 | 79 | 0.9 | 126* | -5
C[C@@H]1CN([C@@H](C)CO)C(=O)CCCn2nncc2CO[C@H]1CN(C)C(=O)c1ccc2ccn(C)c2c1 | · | -0.16 | · | 94*
C[C@@H]1CN([C@@H](C)CO)C(=O)Cc2cc(NC(=O)CCC(F)(F)F)ccc2O[C@@H]1CN(C)CC1CCCCC1 | 2 | -0.11 | · | -5
O=C(CSc1nc2ccccc2c(=O)n1NC(=O)c1ccccc1)NCc1ccccc1 | · | · | -2 | 1
